# Results: PMC12136788
# Where a chain is given by its changes, count along the chain named. In all, about 5,800 sequences were measured (“enrichment r”: median about 0.54, highest 2% from about 16 on). The full list was thinned out, with the highest values kept by preference.
# B1: chr1:62654060:62654161:-|CDS|ENSG00000116641|unk|FALSE|unique (ssRNA)
# RNA: GGGAGUUCUACAGUCCGACGAUCCUUGUUUUCUACCCAUCUCUUAUCCCAACUUUUUACAAAGGUGCCCCUUACCGAAGCAGUAGAUCCAGUGGAUUUGGAAGAUUACCUCAUUACUCAUCCUUUGGCUGUGGAUUCUGGGCCCAACAGAGGAUUGAGCAUCA
# B2: chr8:86558718:86558819:+|3pUTR|ENSG00000085719|unk|total|mutant (ssRNA)
# RNA: GGGAGUUCUACAGUCCGACGAUCCUGUUGUUGUUUUUGUUUACUUUCAUAUGAUGAAAAUGCUGUGUUUAAGUGUUUGUCAACCGGAAGAAUGGAAAACUGUUGGGAUGAUGUGGUUUGCAGGUUGCUGUGCCUGAUUCACAGCAACAGAGGAUUGAGCAUCA
# B3: chr13:20822168:20822271:-|CDS|ENSG00000132953|unk|FALSE|unique (ssRNA)
# RNA: GGGAGUUCUACAGUCCGACGAUCUCGAAAAAUCAGAGAAGAUUCAGAUAUGGCACAAGAUUCUCUGCAGUGCCUUGCCCAGUUAGCUUCUCUUCAUGGACCCAUCUUCCCAGAUGAAGGAUCACAAGUUGAUUAUCUAGCACACAACAGAGGAUUGAGCAUCA
# B4: chr21:43758806:43758907:+|3pUTR|ENSG00000160209|msi1|FALSE|unique (ssRNA)
# RNA: GGGAGUUCUACAGUCCGACGAUCACUUUCUUAAUCCAGUUUUUCAAACUUCUCCCUGUAGACCGUAAGGAUGAAUUCCACAAUAGGAUCCUUUUUAAAAUCGAUUUUAAAUUGUUGCCUAGUCCUGCCAAGGUUAUUAUGUGCCAACAGAGGAUUGAGCAUCA
# B5: chr14:21351797:21351898:-|3pUTR|ENSG00000092201|msi1|FALSE|unique (ssRNA)
# RNA: GGGAGUUCUACAGUCCGACGAUCGAGGAAGGCUCAAAGGAGUCAACAUUUAUAUCUGGAAGGGACAAGUCAUGCCUUGGGCCUAGAAUACCCUGAUGAGAAAAGAGAAGAGGAAGGGAGGCCAUAUCUACAACACAGCCUCUCCAACAGAGGAUUGAGCAUCA
# B6: chr3:121431430:121432303:-|three_prime_utr|ENSG00000051341|control|control|control (ssRNA)
# RNA: GGGAGUUCUACAGUCCGACGAUCUGGAAAGAACAGAGAUUACCCUUUCACCUACCUCAGCAAAACAAACUUUCAAGUCUUGAUAGACUUAGCCUAGUAAUUUUAUAGUGAGAGUUUCAAACUAUAUAUCAGUGUCUAUAGCAUCAACAGAGGAUUGAGCAUCA
# B7: chr9:122240152:122240253:-|3pUTR|ENSG00000119446|msi1|FALSE|unique (ssRNA)
# RNA: GGGAGUUCUACAGUCCGACGAUCCUUCUUGGAGUAUAGAAUUCACCAUUUUAUCCGUAAGUCUUCAAAGGAUUAUGGUGGACUAGAACUUACAUAGUGCAAAAUAGUCUUCUAUUUUUAAUAGGAACUUAGAAAAAACUUAGACAACAGAGGAUUGAGCAUCA
# B8: ENSG00000177426:stop:overlap|stop_codon|ENSG00000177426|stop_codon|NA|stop_codon (ssRNA)
# RNA: GGGAGUUCUACAGUCCGACGAUCCUCAAAGACAGAAGGAAUAUCUUUUUAUUGUAAACUUGAUAGUGUUAAAAGCUAAUAACUAGCUAUUUAGAGAACACAGAAACACUUGACAGUCAUCUAUCAGAUAGCAUUUCCUUUAAUCAACAGAGGAUUGAGCAUCA
# B9: ENSG00000070961:be:win_4551|3pUTR|ENSG00000070961|bound_else_gene|NA|bound_elsewhere_windowed (ssRNA)
# RNA: GGGAGUUCUACAGUCCGACGAUCAAUGAAAGAUGCUUGAAAUGCUUUUGUUAUUUCAGGCAAAUCAAAUUAAAUCAGACUAUCAAACUACAAGAGAACCUUAGUCUUUUUUGUUUUUGUCUAAACAUGUUAGUUUAGUGAUGUCAACAGAGGAUUGAGCAUCA
# B10: ENSG00000107863:be:win_1951|CDS|ENSG00000107863|bound_else_gene|NA|bound_elsewhere_windowed (ssRNA)
# RNA: GGGAGUUCUACAGUCCGACGAUCCCAGUAAAUCACUUGCAUCAGAACAGUCUGUUGAAUCAGCAGACAUGGGUAAGGACUGACAGUGCCCCCGAUCAGCAAGUGGAGACUGGGAAAUCCCCCUCUUUAUCUGGAGCCUCUGCCCAACAGAGGAUUGAGCAUCA
# B11: chr9:122240152:122240253:-|3pUTR|ENSG00000119446|msi1|total|mutant (ssRNA)
# RNA: GGGAGUUCUACAGUCCGACGAUCCUUCUUGGAGUACCGAAUUCACCAUUUUAUCCGUAAGUCUUCAAAGGAUUAUGGUGGACCCGAACUUACACCGUGCAAAACCGUCUUCUAUUUUUAACCGGAACUCCGAAAAAACUCCGACAACAGAGGAUUGAGCAUCA
# B12: chr1:213241217:213241334:+|CDS|ENSG00000136643|unk|total|mutant (ssRNA)
# RNA: GGGAGUUCUACAGUCCGACGAUCAGUUCUCCAAGAACAUCAGAUUCCCUCAGCCGAUCAAAAAACCGCCCCAUGGAAUUCUUCCGGACCGACAGUAAGGACCGCGCAAGUGAACUCCUGGGACUUGACUUUGGAGAAAAAUUGCAACAGAGGAUUGAGCAUCA
# B13: chr1:213241217:213241334:+|CDS|ENSG00000136643|unk|FALSE|unique (ssRNA)
# RNA: B12 RNA with C53U, C54A, C65U, C66A, C83U, C84A, C88U, C89A, C101U, C102A
# B14: ENSG00000120802:stop:overlap|stop_codon|ENSG00000120802|stop_codon|NA|stop_codon (ssRNA)
# RNA: GGGAGUUCUACAGUCCGACGAUCGUGGAACAUUAUUUGGAGGAGAAGUAUGCAAAGUAAUUAAAAAGCGUGGAAAUAAACACUAGUAAAAUUAAGGACAAAAAGACAUCUAUCUUAUCUUUCAGGUACUUUAUGCCAACAUUUCAACAGAGGAUUGAGCAUCA
# Biological target: MSI1 full-length (mouse, UniProt Q61474 1-362)
# Sequence (Q61474 whole entry): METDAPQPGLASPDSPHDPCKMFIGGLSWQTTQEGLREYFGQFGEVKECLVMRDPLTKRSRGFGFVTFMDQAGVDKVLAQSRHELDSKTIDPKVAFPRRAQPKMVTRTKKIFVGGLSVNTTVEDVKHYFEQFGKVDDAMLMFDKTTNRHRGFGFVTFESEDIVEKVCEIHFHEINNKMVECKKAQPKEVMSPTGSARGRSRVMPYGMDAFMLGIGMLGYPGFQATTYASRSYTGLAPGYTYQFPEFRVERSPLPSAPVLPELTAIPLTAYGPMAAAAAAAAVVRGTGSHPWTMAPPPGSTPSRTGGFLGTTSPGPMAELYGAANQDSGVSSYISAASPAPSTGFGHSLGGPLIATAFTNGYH
# Experiment: nsRBNS (natural sequence RNA bind-n-seq); RBNS binding buffer (assumed for nsRBNS): 25 mM Tris pH 7.5, 150 mM KCl, 3 mM MgCl2, 0.01% Triton X-100, 500 ug/ml BSA, 20 U/ml SUPERase-In, 4 C; UNK is unkempt and MSI1 is Musashi-1; names of the RNAs are library labels; protein concentration not given here; high values mean tight binding
row,Binder,binding signal [enrichment R]
1,B1,0.626
2,B2,0.342
3,B3,0.341
4,B4,0.936
5,B5,0.748
6,B6,17.4
7,B7,20.5
8,B8,0.812
9,B9,1.39
10,B10,0.425
11,B11,0.272
12,B12,0.533
13,B13,24.6
14,B14,1.57
